Experimental findings from PubChem BioAssay (NCATS) are described below.

Molecules are shown by their SMILES. Inconclusive results are not listed. Values without a mark were called inactive. Active and inactive are the calls of the source. Calls come from the whole dose curve; as a rule, active = well fitted inhibition curve with a large enough effect; inconclusive = small, poorly fitted or top-dose-only effect; inactive = flat fitted curve, though single readings scatter.
% is set by controls: 0 for no effect and ±100 for the full control effect.

This experiment deals with Glutathione peroxidase 1 (Homo sapiens) (UniProt P07203). Kind of experiment: Primary qHTS Assay for Inhibitors of Recombinant Selenoprotein Glutathione Peroxidase 1 (GPX1) (AID 1845191). Note: nearly all actives have a fitted effect of over 65% in size. The conditions noted are these: recombinant GPX1, GR-coupled NADPH fluorescence, 15 min; series mostly up to 48.8 µM; activity, negative = inhibition: at the top concentration. An outline of the steps: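 GR-coupled assay: compounds preincubated 30 min at room temperature with GPX1, then reaction started with CHP; final 10 nM GPX1, 1 mM GSH, 0.5 mM CHP, 0.5 mM NADPH, 100 nM GR, 0.01% BSA, pH 7.5 Tris buffer. NADPH fluorescence (340/450 nm) read at 0 and 15 min.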
Sequence of Glutathione peroxidase 1 (Homo sapiens) (P07203 whole entry, looked up): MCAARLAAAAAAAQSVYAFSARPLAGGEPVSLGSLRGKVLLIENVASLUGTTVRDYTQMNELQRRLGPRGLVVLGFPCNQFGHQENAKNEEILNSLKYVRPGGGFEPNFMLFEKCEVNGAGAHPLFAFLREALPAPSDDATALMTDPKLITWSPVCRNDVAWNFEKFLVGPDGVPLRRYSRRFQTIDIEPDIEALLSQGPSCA
A general note: qHTS replaces the single test concentration by a dilution series.
As to `C#C[C@]1(O)CC[C@H]2[C@@H]3CCc4cc(OC)ccc4[C@H]3CC[C@@]21C`, the Potency entry is “inactive”.

As to `CCc1nn(CCCN2CCN(c3cccc(Cl)c3)CC2)c(=O)n1CCOc1ccccc1`, the result was inactive.

As to `CCOC(=O)[C@H](CCc1ccccc1)N[C@@H](C)C(=O)N1[C@H](C(=O)O)C[C@@H]2CCC[C@@H]21`, the Potency entry is “inactive”.

For the compound `CC(C)Cc1ccc(CC(=O)O)cc1`, the result was inactive.

Consider `CC[C@H](c1ccc(O)cc1)[C@@H](CC)c1ccc(O)cc1`, for which the “activity, negative = inhibition” value was -27.8%.

`CN(C)CCN1C(=O)c2ccccc2N(C)c2ccccc21`: the “activity, negative = inhibition” value is -2.51%.

For the compound `NC1CCN(c2nc3c(cc2F)c(=O)c(C(=O)O)cn3-c2ccc(F)cc2F)C1` (stereo not drawn), the result was inactive.

With `CCc1ccc(C(=O)C(C)CN2CCCCC2)cc1` (stereo not drawn), the “activity, negative = inhibition” value is -11.6%.

As for `O=C(O)CCC(=O)Nc1ccc(S(=O)(=O)Nc2nccs2)cc1`, the outcome was inactive.

In the case of `CCOC(=O)Nc1ccc2c(c1)N(C(=O)CCN1CCOCC1)c1ccccc1S2`, the “activity, negative = inhibition” value was -19.4%.

Regarding `CCN(CC)CCOc1ccccc1C(=O)CCc1ccccc1`, the outcome was inactive.

With `NS(=O)(=O)c1cc(C(=O)O)cc(N2CCCC2)c1Oc1ccccc1`, the outcome was inactive.

As for `C[C@@]12C(=O)OC(=O)[C@]1(C)C1CCC2O1`, the “activity, negative = inhibition” value was -19.4%.

On to `CCCCC(CC)COC(=O)/C=C/c1ccc(OC)cc1` (stereo not drawn), for which the “activity, negative = inhibition” value is -6.86%.

As to `CC(C)Nc1cccnc1N1CCN(C(=O)c2cc3cc(NS(C)(=O)=O)ccc3[nH]2)CC1`, the “activity, negative = inhibition” value is -25.9%.

As for `CCCCCCCCCCCCSCCOCCO`, the “activity, negative = inhibition” value was -8.5%.

Regarding `COc1ccc(C(Cl)=C(c2ccc(OC)cc2)c2ccc(OC)cc2)cc1`, the “activity, negative = inhibition” value was 4.04%.

For the compound `CO[C@H]1C=CO[C@@]2(C)Oc3c(C)c(O)c4c(O)c(c(/C=N/N5CCN(C)CC5)c(O)c4c3C2=O)NC(=O)/C(C)=C\C=C[C@H](C)[C@H](O)[C@@H](C)[C@@H](O)[C@@H](C)[C@H](OC(C)=O)[C@@H]1C`, the “activity, negative = inhibition” value was -12.3%.

For the compound `NC(=O)C1(N2CCCCC2)CCN(CCCC(=O)c2ccc(F)cc2)CC1`, the “activity, negative = inhibition” value was 4.13%.

As for `O=C(O)CCNC(=O)c1ccccc1`, the result was inactive.

Consider `CCOc1cc(OCC)c(C(=O)CCC(=O)O)cc1OCC`, for which the outcome was inactive.

With `COc1cc(NS(=O)(=O)c2ccc(N)cc2)ncn1`, the “activity, negative = inhibition” value was -20.2%.

As for `O=C(Oc1cccc2cccnc12)c1ccccc1`, the outcome was inactive.

As for `C/C=C/c1ccc(O)c(OC)c1`, the “activity, negative = inhibition” value was -1.01%.

On to `OC[C@H]1O[C@@H](Oc2ccc(O)cc2)[C@H](O)[C@@H](O)[C@@H]1O`, for which the “activity, negative = inhibition” value was -14.7%.

Turning to `NC(=O)c1ccccc1O`, the “activity, negative = inhibition” value is -5.89%.

Regarding `CC(CNC1CCCCC1)OC(=O)c1ccccc1` (stereo not drawn), the “activity, negative = inhibition” value is 4.2%.

`Cc1c[nH]c2ccccc12`: the “activity, negative = inhibition” value is -3.13%.

As to `C[C@@H](O)[C@H]1C(=O)N2C(C(=O)O)=C(S[C@@H]3CN[C@H](CNS(N)(=O)=O)C3)[C@H](C)[C@H]12`, the Potency entry is “inactive”.

Consider `CCC(Cc1c(I)cc(I)c(N)c1I)C(=O)O` (stereo not drawn), for which the outcome was inactive.

On to `CCCCCN=C(N)N/N=C/c1c[nH]c2ccc(OC)cc12`, for which the “activity, negative = inhibition” value is 4.03%.

For `Cc1c(-c2ccccc2)oc2c(C(=O)OCCN3CCCCC3)cccc2c1=O`, the “activity, negative = inhibition” value is -14.8%.

On to `Nc1ccc(S(=O)(=O)Nc2cnc3ccccc3n2)cc1`, for which the “activity, negative = inhibition” value is -1.36%.

Turning to `CN(CCCN1c2ccccc2CCc2ccccc21)CC(=O)c1ccc(Cl)cc1`, the outcome was inactive.

As for `Nc1nc(-c2ccccc2)c(Br)c(=O)[nH]1`, the “activity, negative = inhibition” value is -12.5%.

For `CC(=O)O[C@H]1C[C@@H]2CC[C@@H]3[C@H](CC[C@@]4(C)[C@H]3C[C@H]([N+]3(C)CCCCC3)[C@@H]4OC(C)=O)[C@@]2(C)C[C@@H]1N1CCCCC1`, the outcome was inactive.

Turning to `Cc1cc(C)cc(OCC2CNC(=O)O2)c1` (stereo not drawn), the result was inactive.

For `Nc1nc(Cl)nc2c1ncn2[C@@H]1O[C@H](CO)[C@@H](O)[C@@H]1F`, the Potency result is “inactive”.
